Experimental findings from PubChem BioAssay are described below.

Unmarked numbers belong to inactive results. For some of these results: Entries with a potency or affinity are not part of this list. The source made the active and inactive calls. Unless noted, the rule behind the calls is not given here. Non-standard residues stand in square brackets, D forms with d. Residues, ends and D or L forms follow the SMILES beside them. *: point of attachment. Butanoyl(4-(4-HOPh)) = O=C(CCCc1ccc(O)cc1)*

A short description of assay [1]: antimalarial activity against Dd2 strain (AID 2302;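 active = growth inhibition above 50% at the single 2 µM test dose, taken to imply half-maximal potency below 2 µM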;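 note: 0% = DMSO untreated growth and 100% = chloroquine plus artemisinin killed control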). Conditions: P. falciparum Dd2 in RBCs, LDH growth readout, 72 h; at 2 µM; active compounds read high.
A short description of assay [2]: HepG2 cytotoxicity, primary screen, cytotoxicity control for P. falciparum antimalarial project, cell-based, ATP luminescence (AID 2303;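 active = inhibition above 50%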;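 note: 0% = DMSO wells and 100% = digitonin-killed cells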). Conditions: HepG2 viability, 24-48 h, at 10 µM, active compounds read high.
Assay [3] deals with L-lactate dehydrogenase (Plasmodium falciparum (isolate CDC / Honduras)) (UniProt Q27743). The assay can be described thus: PfLDH activity inhibition – cell lysate, 3D7 strain, counter-screen for P. falciparum growth inhibition project (AID 2304).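 Note: 0% = vehicle and 100% = reference inhibitor.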 Conditions: P. falciparum 3D7 crude extract, LDH APAD/NBT absorbance; at 2 µM; active compounds read high. In general terms: Counterscreens check selectivity or assay interference.
Sequence of L-lactate dehydrogenase (Plasmodium falciparum (isolate CDC / Honduras)) (Q27743 whole entry, looked up): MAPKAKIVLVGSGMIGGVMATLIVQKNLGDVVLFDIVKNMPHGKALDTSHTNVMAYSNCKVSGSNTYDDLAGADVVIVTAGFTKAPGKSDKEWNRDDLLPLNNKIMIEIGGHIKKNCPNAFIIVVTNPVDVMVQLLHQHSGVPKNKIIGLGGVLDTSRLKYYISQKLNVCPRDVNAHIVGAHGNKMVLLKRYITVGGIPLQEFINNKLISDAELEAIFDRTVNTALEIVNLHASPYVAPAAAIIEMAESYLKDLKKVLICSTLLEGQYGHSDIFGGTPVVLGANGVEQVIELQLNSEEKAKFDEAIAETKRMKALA

Assay [4] in a line: inhibition of 3D7 malaria parasite growth – strain 3D7 (AID 2306).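 Note: 0% = DMSO wells and 100% = chloroquine plus artemisinin control wells.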 Conditions: P. falciparum 3D7 erythrocytic growth, LDH absorbance, 72 h; at 2 µM; active compounds read high.
The target of assay [5] is Calcium-dependent protein kinase 1 (Plasmodium falciparum (isolate 3D7)) (UniProt P62344). Briefly: PfCDPK1 kinase inhibitors, biochemical, TCAMS library (AID 1159585; cut-off not given, nearly all actives have IC50 up to about 0.98 µM;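 note: inhibitors leave more ATP so luminescence rises with inhibition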). Conditions: recombinant PfCDPK1, Kinase-Glo ATP depletion luminescence. A general note: Kinase-Glo reads ATP consumption through a luciferase reaction.
Sequence of Calcium-dependent protein kinase 1 (Plasmodium falciparum (isolate 3D7)) (P62344 whole entry, looked up): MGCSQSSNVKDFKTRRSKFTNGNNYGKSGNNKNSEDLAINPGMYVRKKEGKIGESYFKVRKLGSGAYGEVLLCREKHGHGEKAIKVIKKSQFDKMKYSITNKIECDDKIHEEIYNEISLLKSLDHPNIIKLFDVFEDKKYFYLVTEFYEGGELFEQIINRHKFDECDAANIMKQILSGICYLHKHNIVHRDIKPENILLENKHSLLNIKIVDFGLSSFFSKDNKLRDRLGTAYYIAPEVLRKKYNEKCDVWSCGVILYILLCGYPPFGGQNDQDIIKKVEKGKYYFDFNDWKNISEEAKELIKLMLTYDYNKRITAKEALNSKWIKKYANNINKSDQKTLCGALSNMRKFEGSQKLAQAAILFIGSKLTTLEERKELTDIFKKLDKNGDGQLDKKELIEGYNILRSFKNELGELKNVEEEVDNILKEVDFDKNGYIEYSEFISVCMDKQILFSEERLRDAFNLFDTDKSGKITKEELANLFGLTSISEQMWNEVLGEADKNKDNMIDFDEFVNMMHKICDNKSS
For assay [6], the target named is Plasmodium falciparum protein kinase 6 (PK6, PF3D7_1337100) (UniProt Q8IDW1). Briefly: PfPK6 kinase inhibitors, biochemical, TCAMS library (AID 1159586). Conditions: recombinant PfPK6, Kinase-Glo ATP depletion luminescence.
Sequence of Plasmodium falciparum protein kinase 6 (PK6, PF3D7_1337100) (Q8IDW1 1-305): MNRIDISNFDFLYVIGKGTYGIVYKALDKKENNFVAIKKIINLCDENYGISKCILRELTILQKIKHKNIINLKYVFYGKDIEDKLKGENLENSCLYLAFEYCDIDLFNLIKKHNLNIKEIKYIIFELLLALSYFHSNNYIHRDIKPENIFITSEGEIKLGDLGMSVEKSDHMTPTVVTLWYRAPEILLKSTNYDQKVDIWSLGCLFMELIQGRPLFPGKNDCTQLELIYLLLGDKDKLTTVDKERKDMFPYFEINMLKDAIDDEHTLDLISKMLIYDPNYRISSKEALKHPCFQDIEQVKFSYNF
The target in assay [7] is Protein kinase 7 (PK7), Plasmodium falciparum 3D7 (PF3D7_0213400) (UniProt Q7YTF7). Briefly: inhibition of Plasmodium PK7 catalytic activity – biochemical, TCAMS antimalarial set, Kinase-Glo luminescence (AID 1159587). Conditions: recombinant PfPK7, Kinase-Glo ATP depletion luminescence.
Sequence of Protein kinase 7 (PK7), Plasmodium falciparum 3D7 (PF3D7_0213400) (Q7YTF7 1-343): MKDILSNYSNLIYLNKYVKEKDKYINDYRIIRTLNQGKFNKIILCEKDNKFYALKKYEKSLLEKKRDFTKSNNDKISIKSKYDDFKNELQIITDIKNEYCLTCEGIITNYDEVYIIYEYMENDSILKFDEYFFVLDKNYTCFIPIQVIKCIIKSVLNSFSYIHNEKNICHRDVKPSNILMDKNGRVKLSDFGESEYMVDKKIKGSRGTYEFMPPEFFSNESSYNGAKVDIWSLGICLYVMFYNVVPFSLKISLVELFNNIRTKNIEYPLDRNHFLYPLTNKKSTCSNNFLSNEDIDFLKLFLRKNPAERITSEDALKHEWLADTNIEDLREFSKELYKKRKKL
Assay [8] deals with Calcium-dependent protein kinase 4 (Plasmodium falciparum (isolate 3D7)) (UniProt Q8IBS5). The assay can be described thus: PfCDPK4 kinase inhibitors, biochemical, TCAMS library (AID 1159588; cut-off not given, nearly all actives have IC50 up to about 0.91 µM). Conditions: recombinant PfCDPK4, Kinase-Glo ATP depletion luminescence.
Sequence of Calcium-dependent protein kinase 4 (Plasmodium falciparum (isolate 3D7)) (Q8IBS5 whole entry, looked up): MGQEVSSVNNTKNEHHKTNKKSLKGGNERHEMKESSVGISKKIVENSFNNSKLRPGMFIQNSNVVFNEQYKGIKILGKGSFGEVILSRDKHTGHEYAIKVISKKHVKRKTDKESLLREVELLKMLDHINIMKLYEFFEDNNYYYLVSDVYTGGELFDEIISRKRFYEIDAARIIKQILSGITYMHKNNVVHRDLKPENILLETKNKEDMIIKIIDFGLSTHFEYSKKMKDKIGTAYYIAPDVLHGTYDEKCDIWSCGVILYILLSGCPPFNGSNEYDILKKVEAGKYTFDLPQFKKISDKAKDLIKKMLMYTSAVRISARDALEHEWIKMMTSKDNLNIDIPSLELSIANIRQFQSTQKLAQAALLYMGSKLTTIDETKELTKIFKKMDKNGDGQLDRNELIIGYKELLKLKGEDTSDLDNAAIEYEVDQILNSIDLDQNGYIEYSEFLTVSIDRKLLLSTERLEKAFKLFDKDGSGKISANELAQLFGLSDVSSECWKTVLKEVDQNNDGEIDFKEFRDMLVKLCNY

Usually inhibition stands for the change of the read-out against control, counted positive when it falls. Consider `O=[N+]([O-])c1cccc(Nc2cncc(-c3ccc(CO)cc3)c2)c1`, for which the growth inhibition in assay [1] was 96% (active); in assay [4], 85% (active). The inhibition in assay [2] was 16%; in assay [3], -5%. In addition, the result in assay [5], in assay [6], in assay [7] and in assay [8] was inactive.

On to `CS(=O)(=O)c1ccc(CNCc2ccc(-c3ccc(-c4nc5ccc(C(F)(F)F)cc5[nH]4)s3)cc2)cc1`, for which the growth inhibition in assay [1] was 98% (active); in assay [4], 102% (active). Also, the inhibition in assay [2] was 49%; in assay [3], -5%. Further, the result in assay [5], in assay [6], in assay [7] and in assay [8] was inactive.

With `c1ccc2[nH]c(-c3ccc(-c4ccc(CNCC5CCCO5)cc4)s3)nc2c1` (stereo not given), the results for the growth inhibition in assay [1] and in assay [4] were 87% (active) and 101% (active), respectively. Moreover, the inhibition was 27% in assay [2] and 4% in assay [3]. Also, the outcome in assay [5], in assay [6], in assay [7] and in assay [8] was inactive.

Take `N#Cc1ccc(N2CCN(Cc3ccc(-c4ccc(-c5nc6ccccc6[nH]5)s4)cc3)CC2)nc1`: the results for the growth inhibition in assay [1] and in assay [4] were 63% (active) and 99% (active), respectively. The inhibition is 17% in assay [2] and 2% in assay [3]. Besides, the outcome in assay [5], in assay [6], in assay [7] and in assay [8] was inactive.

For the molecule `COc1cc(-c2nnc(SCC(=O)Nc3cc(C)on3)n2C)cc(OC)c1O`, the growth inhibition in assay [1] was 2%; in assay [4], 89% (active). For the same molecule, the inhibition in assay [2] was 2%; in assay [3] it was 5%. The outcome in assay [5], in assay [6], in assay [7] and in assay [8] was inactive.

Turning to `CCOc1ccc(-c2cc3nc(C4CCNCC4)c(C(=O)Nc4ccc(C)cc4Cl)cn3n2)cc1`, the results for the growth inhibition in assay [1] and in assay [4] were 22% and 95% (active), respectively. Also, the inhibition was 63% (active) in assay [2] and 2% in assay [3]. For the same molecule, the result in assay [5], in assay [6], in assay [7] and in assay [8] was inactive.

In the case of `Cc1cc(NN=CC=Cc2ccccc2)c2ccccc2n1`, the growth inhibition in assay [1] was 69% (active); in assay [4] it was 101% (active). The inhibition in assay [2] is 19%; in assay [3], 1%. Further, the result in assay [5], in assay [6], in assay [7] and in assay [8] was inactive.

Regarding `Clc1ccc(Nc2nc(NCc3ccccc3)nc(N/N=C/c3ccccn3)n2)cc1`, the results for the growth inhibition in assay [1] and in assay [4] were 91% (active) and 99% (active), respectively. Further, the inhibition is 41% in assay [2] and 3% in assay [3]. Moreover, the outcome in assay [5], in assay [6], in assay [7] and in assay [8] was inactive.

Take `O=C(c1ccc(-c2ccc(Cl)cc2)o1)N1CCc2cc3nccc(N4CCN5CCC[C@H]5C4)c3cc21`: the growth inhibition in assay [1] was 86% (active); in assay [4] it was 101% (active). In addition, the inhibition was 1% in assay [2] and -3% in assay [3]. Besides, the result in assay [5], in assay [6], in assay [7] and in assay [8] was inactive.

`COc1ccc2nccc([C@@H](O)CN3CCC(NC(=O)C(c4cc5ccccc5s4)N4CC(C)OC(C)C4)CC3)c2c1` (stereo not given in full): the figures for the growth inhibition in assay [1] and in assay [4] were 44% and 93% (active), respectively. The inhibition in assay [2] is 12%; in assay [3], -6%. The result in assay [5], in assay [6], in assay [7] and in assay [8] was inactive.

On to `O=C(NCC(=O)N1CCC[C@H]1C(=O)O)[C@@H](Cc1ccccc1)NC(=O)[C@@H]1CCCN1C(=O)CCCc1ccc(O)cc1` ({Butanoyl(4-(4-HOPh))}-P[dF]GP-OH), for which the growth inhibition in assay [1] was 1%; in assay [4], 81% (active). The values for the inhibition in assay [2] and in assay [3] were 1% and 3%, respectively. In addition, the result in assay [5], in assay [6], in assay [7] and in assay [8] was inactive.

As to `COc1cccc(-c2c(C#N)c(N)nc3c2c(C)nn3-c2ccccc2)c1O`, the growth inhibition in assay [1] and in assay [4] was 100% (active) each time. Besides, the inhibition in assay [2] is 4%; in assay [3], 7%. For the same molecule, the outcome in assay [5], in assay [6], in assay [7] and in assay [8] was inactive.

For the molecule `C[C@@H]1CN(c2cnn(Cc3cccc(NC(=O)Nc4ccc(-c5ccccc5)cc4)c3)c(=O)c2Cl)C[C@H](C)N1`, the growth inhibition was 67% (active) in assay [1] and 101% (active) in assay [4]. The inhibition in assay [2] is 6%; in assay [3], 1%. Also, the result in assay [5], in assay [6], in assay [7] and in assay [8] was inactive.

With `COc1cccc(OC)c1CN1CCC(N(C)CCCCCCCCCN2CCC(OC(=O)Nc3ccccc3-c3ccccc3)CC2)CC1`, the growth inhibition in assay [1] and in assay [4] was 98% (active) in each case. In addition, the values for the inhibition in assay [2] and in assay [3] were 100% (active) and -1%, respectively. Besides, the outcome in assay [5], in assay [6], in assay [7] and in assay [8] was inactive.

In the case of `COc1cc(C(=O)NC2CCN(Cc3ccccc3)CC2)ccc1-c1nc2cc(Cl)c(C)cc2[nH]1`, the growth inhibition in assay [1] was 97% (active); in assay [4], 99% (active). Further, the inhibition in assay [2] was -3%; in assay [3], 0%. Moreover, the outcome in assay [5], in assay [6], in assay [7] and in assay [8] was inactive.

In the case of `Cc1[nH]c(C)c(-c2ccc(-c3ccc(Cl)cc3)nc2)c(=O)c1Br`, the values for the growth inhibition in assay [1] and in assay [4] were 96% (active) and 97% (active), respectively. For the same molecule, the inhibition in assay [2] was 21%; in assay [3] it was 3%. Moreover, the outcome in assay [5], in assay [6], in assay [7] and in assay [8] was inactive.

Turning to `COc1ccnc(NCCCNCc2cn(S(=O)(=O)c3ccccc3)c3ccccc23)c1`, the results for the growth inhibition in assay [1] and in assay [4] were 18% and 99% (active), respectively. Besides, the inhibition in assay [2] is 57% (active); in assay [3], -2%. Further, the result in assay [5], in assay [6], in assay [7] and in assay [8] was inactive.

As for `CN=C(Nc1c(Cl)cccc1Cl)N(C)C`, the figures for the growth inhibition in assay [1] and in assay [4] were 1% and 98% (active), respectively. Also, the figures for the inhibition in assay [2] and in assay [3] were -12% and -1%, respectively. Besides, the outcome in assay [5], in assay [6], in assay [7] and in assay [8] was inactive.

As for `Cc1cc(OCc2ccccc2)c(OCc2ccccc2)cc1C(O)CN(C)Cc1ccccc1` (stereo not given), the growth inhibition in assay [1] is 87% (active); in assay [4], 96% (active). For the same molecule, the figures for the inhibition in assay [2] and in assay [3] were 14% and -2%, respectively. For the same molecule, the outcome in assay [5], in assay [6], in assay [7] and in assay [8] was inactive.

For `CC(C)CNC(=O)c1cncc(-c2ccc(CNC3Cc4ccccc4C3)cc2)c1`, the growth inhibition in assay [1] is 37%; in assay [4], 99% (active). The figures for the inhibition in assay [2] and in assay [3] were 5% and 0%, respectively. Also, the outcome in assay [5], in assay [6], in assay [7] and in assay [8] was inactive.
